Values joined by “and” are separate entries in the source; they are usually repeats but may differ in a detail not shown here. Identical values can stand only once. Active and inactive are the calls of the source. Rule for the calls: active = hit-call score of the fitted dose curve at least 0.9, where 1 is the maximum; inactive = score below 0.9.
Test: BSK_3C_VCAM1: BioMAP Diversity Plus: 3C Assay for Vascular cell adhesion molecule 1 (VCAM1) Biomarker Activity (AID 2282999)
Details: BioMAP 3C HUVEC, VCAM1 ELISA, cytokine-stimulated; actives raise or lower the signal
Method: BSK_3C is a cell-based, multiplexed-readout assay that uses umbilical vein endothelium, a human vascular primary cell, with measurements taken at 24 hours after chemical dosing in a 96-well plate.BSK_3C_VCAM1 is an assay component measured in the BSK_3C assay. It measures VCAM-1 antibody related to regulation of gene expression using ELISA technology.Data from the assay component BSK_3C_VCAM1 was analyzed into 1 assay endpoint. This assay endpoint, BSK_3C_VCAM1, was analyzed with bidirectional fitting relative to DMSO as the negative control and baseline of activity. Using a type of binding reporter, gain or loss-of-signal activity can be used to understand changes in the signaling as they relate to the gene VCAM1. Furthermore, this assay endpoint can be referred to as a primary readout, because this assay has produced multiple assay endpoints where this one serves a signaling function. To generalize the intended target to other relatable targets, this assay endpoint is annotated to the cell adhesion molecules intended target family, where the subfamily is Immunoglobulin CAM.
The levels of cell surface (or secreted, indicated by the prefix "s") biomarker endpoints were measured by ELISA. Overt cytotoxicity to cells in confluent adherent cultures (all systems other than the BT system) was assessed by measuring total protein levels using sulforhodamine B (SRB) staining in parallel cultures at the time of biomarker measurements, indicated as SRB endpoints. For proliferation assays for adherent cell types, individual cell types are cultured at sub-confluence and relative cell numbers quantified by SRB staining at time points optimized for each system (48 h: 3C and CASM3C systems; 72 h: BT and HDF3CGF systems; 96 h: SAg system). SRB was performed by staining cells with 0.1% SRB after fixation with 10% TCA and reading wells at 560 nm.Viability and proliferation of PBMC (T cells) was quantified by Alamar Blue reduction for the SAg and BT systems. For PBMC viability (referred to as PBMC Cytotoxicity within the assay endpoint names), cells were plated (75,000/well in a 96-well plate) and then chemical samples added for 1 h before addition of activators, SEB and TSST-1 (20 ng/mL final concentration each). Cells were incubated for 90 h. Then, Alamar Blue (20 uL/well) (Invitrogen, Cat DAL1100) was added for 6 h, and the plates were read with a fluorescence microplate reader at 546/580 nm (excitation/emission). For PBMC proliferation, cells were plated and activated as above but incubated for only 16 h prior to addition of Alamar Blue. Plates were read after 6 h.

SMILES | outcome | AC50
CC1=NN(c2ccccc2)C(=O)C1 | inactive | 
NC(=NCCCCCCN=C(N)/N=C(\N)Nc1ccc(Cl)cc1)/N=C(\N)Nc1ccc(Cl)cc1 |  | 7.92 µM (active)
CCCCC(CC)C(=O)O (stereo not given) | inactive | 
O=C(O)CCC(F)(F)C(F)(F)C(F)(F)C(F)(F)C(F)(F)C(F)(F)F | inactive | 
CN(CCO)S(=O)(=O)C(F)(F)C(F)(F)C(F)(F)C(F)(F)C(F)(F)C(F)(F)C(F)(F)C(F)(F)F | inactive | 
O=C(O)C(F)(F)OC(F)(F)C(F)(F)OC(F)(F)C(F)(F)OC(F)(F)C(F)(F)C(F)(F)C(F)(F)F |  | 52.2 µM (active) and 50.4 µM (active)
O=S(=O)(O)C(F)(F)C(F)(F)C(F)(F)C(F)(F)C(F)(F)C(F)(F)C(F)(F)C(F)(F)C(F)(F)C(F)(F)F | inactive | 
COCN(COC)c1nc(N(COC)COC)nc(N(COC)COC)n1 | inactive | 
CS(=O)(=O)c1ccc([C@@H](CC2CCCC2)C(=O)Nc2cnccn2)cc1Cl | inactive | 
COc1cc(OC)nc(NC(=O)NS(=O)(=O)Nc2ccccc2C(=O)N(C)C)n1 | inactive | 
O=C(O)CCC(F)(F)C(F)(F)C(F)(F)C(F)(F)C(F)(F)F | inactive | 
C=CC(=O)OCCC(F)(F)C(F)(F)C(F)(F)C(F)(F)C(F)(F)C(F)(F)C(F)(F)C(F)(F)F | inactive | 
Cc1cccc2c1ccc1ccccc12 | inactive | 
OCC(CO)(CBr)CBr | inactive | 
OCCN1CN(CCO)CN(CCO)C1 |  | 32.8 µM (active)
CCCCC=O | inactive | 
CCCCCCCCCCCC | inactive | 
COC1=CC(=O)C[C@@H](C)[C@]12Oc1c(Cl)c(OC)cc(OC)c1C2=O | inactive | 
CCCCc1oc2ccccc2c1C(=O)c1cc(I)c(OCCN(CC)CC)c(I)c1 |  | 22.6 µM (active)
Oc1cc2ccccc2cc1O | inactive | 

SMILES | outcome | AC50
CCCCCc1ccc(O)cc1 |  | 23.7 µM (active)
CCCCCCCCCCCCCCC | inactive | 
C=CC(=C)CC/C=C(\C)CCC=C(C)C | inactive | 
CC(C)(C)c1ccc(O)c(O)c1 |  | 20 µM (active)
O=C(CC(=O)C(F)(F)C(F)(F)C(F)(F)F)c1cccs1 |  | 45.3 µM (active) and 48.7 µM (active)
Cc1[nH]nc2c1N=C(c1ccccc1Cl)c1cc([N+](=O)[O-])ccc1N2 |  | 3.03 µM (active)
C=CC(C)(CCC=C(C)C)OC(C)=O (stereo not given) | inactive | 
CCCCC(CC)C(=O)OCCOCCOCCOCCOC(=O)C(CC)CCCC (stereo not given) | inactive | 
CN(C)CCOC(c1ccccc1)c1ccccc1 | inactive | 
O=C(NCc1ncc(C(F)(F)F)cc1Cl)c1c(Cl)cccc1Cl | inactive | 
Cc1ccc(C(=O)c2ccccc2)cc1 |  | 26.3 µM (active)
Clc1ccc(Nc2nnc(Cc3ccncc3)c3ccccc23)cc1 | inactive | 
O=C(CCCN1CCC(O)(c2ccc(Cl)cc2)CC1)c1ccc(F)cc1 | inactive | 
O=P(O)(O)CCC(F)(F)C(F)(F)C(F)(F)C(F)(F)C(F)(F)C(F)(F)F | inactive | 
CN(Cc1cnc2nc(N)nc(N)c2n1)c1ccc(C(=O)N[C@@H](CCC(=O)O)C(=O)O)cc1 | inactive | 
CC[N+](CC)(CC)Cc1ccccc1 | inactive | 
O=C(c1ccccc1)c1ccccc1 | inactive | 
COc1cccc(O)c1 | inactive | 
CCOC(=O)CN[C@@H](C(=O)N1CC[C@H]1C(=O)NCc1ccc(/C(N)=N/O)cc1)C1CCCCC1 | inactive | 
O=C1c2ccc(O)c(O)c2C(=O)c2c(O)ccc(O)c21 | inactive | 

Reference: PubChem BioAssay (EPA / NIEHS)
